Measurements taken from PubChem BioAssay AID2315 (National Center for Advancing Translational Sciences (NCATS), 2010).
Out of some 290,000 compounds screened, about 27,000 (9.3%) were called active. Rule as the data show it: active = inhibition mostly above about 28% (no sharp cut-off); inactive = mostly below about 43%. The list comes from a sample in which actives are over-represented; it also holds similar structures and randomly drawn compounds.

Experiment: A qHTS for Small Molecule Inhibitors of Shiga Toxin; as to inhibition: 0% is about no effect
Conditions: Vero cells, Shiga toxin protein synthesis inhibition reporter; at 38.7 µM, hits give high values

| SMILES | inhibition |
| --- | --- |
| S=C(Nc1ccc(Br)cc1Cl)N1CCC2(CC1)OCCO2 | 76.2% (active) |
| CCC(C(=O)Nc1ccc2c(c1)OCCO2)c1ccccc1 (stereo not given) | 34.4% (inactive) |
| CN(C)/C=C(/C(=O)c1ccccc1)S(=O)(=O)c1ccc(Cl)cc1 | 13.2% (inactive) |
| O=C(/C=C/c1ccc(Cl)cc1Cl)NCc1ccco1 | 94.1% (active) |
| CC(OC(=O)CN1C(=O)COc2ccccc21)C(=O)NCc1ccc(F)cc1 (stereo not given) | -12.1% (inactive) |
| CC(Sc1cccc[n+]1[O-])C(=O)Nc1cccc(S(=O)(=O)N2CCOCC2)c1 (stereo not given) | -6.74% (inactive) |
| N#Cc1c(NC(=O)CCCl)sc2c1CCCCC2 | 25% (inactive) |
| CC(C)CCn1c(=O)c2c(nc3n2CCCN3Cc2ccccc2)n(C)c1=O | -11.9% (inactive) |
| Cc1ccc(S(=O)(=O)N2CC(C)N(S(C)(=O)=O)C2)cc1 (stereo not given) | -4.24% (inactive) |
| O=c1nc(N/N=C/c2ccco2)cn[nH]1 | 84% (active) |
| COc1ccccc1CNC(=O)C1CCN(S(=O)(=O)c2ccc3c(c2)CC(C)N3C(=O)C2CC2)CC1 (stereo not given) | -10.2% (inactive) |
| COC(=O)c1ccc(CSc2nc3cc(Cl)ccc3o2)cc1 | -12.3% (inactive) |
| Cc1ccc(C)c(NC(=O)CCC(=O)NNC(=O)c2cccs2)c1 | -2.76% (inactive) |
| CC(C)NC(=O)N1CCN(c2ccncc2S(=O)(=O)N2CCCCC2)CC1 | -38.7% (inactive) |
| CC(C)CCC(C)NC(=O)c1ccc2nccnc2c1 (stereo not given) | 95.5% (active) |
| COc1cc2c(C(=O)O)c(C)n(C)c2c2ccccc12 | -4.47% (inactive) |
| CCn1c(SCC(=O)NNC(=O)c2ccc(OC)cc2)nnc1C(C)C | -2.63% (inactive) |
| CC(=O)c1cccc(NC(=S)N2CCN(S(C)(=O)=O)CC2)c1 | -3.09% (inactive) |
| CCN(CC)c1ccc(C(=O)OCC(=O)c2ccco2)cc1 | 46.8% (inactive) |
| O=C(Nc1ccccc1-c1ccccc1)c1ccccc1[N+](=O)[O-] | 2.33% (inactive) |
| Brc1ccc(C2=NCCC(c3ccccc3)O2)cc1 (stereo not given) | inactive |
| NS(=O)(=O)c1ccc(NC(=O)COC(=O)c2ccc(Cl)nc2)cc1 | -4.23% (inactive) |
| CC1CCN(C(=O)Cn2cc(C(=O)c3ccco3)c3ccccc32)CC1 | 21.4% (inactive) |
| COc1ccc(C)cc1NC(=O)c1ccc(-c2ccc(C(C)=O)cc2)o1 | -2.76% (inactive) |

| SMILES | inhibition |
| --- | --- |
| CN(C)CCN(Cc1ccccc1)S(=O)(=O)c1csc(C(N)=O)c1 | -1.58% (inactive) |
| COc1ccc(Nc2ncnc3ccc(Br)cc23)c(OC)c1 | 57.7% (active) |
| COC(=O)c1ccc(NC(=O)c2cc(Cl)ccc2OC)cc1 | 1.91% (inactive) |
| CC(=O)c1ccc(OCCN2CCOCC2)cc1 | 32.1% (inactive) |
| CC(C)c1ccc(C(=O)NCCCc2ccccc2)cc1 | 60.6% (active) |
| Cc1ccccc1NC(=O)NCc1ccco1 | 18.7% (inactive) |
| Cc1nc(C)c(-c2nnc(-c3cccc(S(=O)(=O)N(C)C)c3)o2)cc1C(=O)NN | 3.74% (inactive) |
| O=C(c1c(F)cccc1F)N1CCN(S(=O)(=O)c2ccc3c(c2)OCCO3)CC1 | 2.06% (inactive) |
| O=C(O)c1ccccc1-c1ccccc1C(=O)Nc1ccccc1Br | 10.4% (inactive) |
| Cc1cc(=O)cc(C)n1-c1ccc(Cl)c(Cl)c1 | 14.3% (inactive) |
| Cc1ccc(S(=O)(=O)N(C)CC(=O)NCCc2c[nH]c3ccccc23)cc1 | -2.21% (inactive) |
| CCOc1cc(C(=O)O)ccc1OCCOc1ccccc1 | 2.96% (inactive) |
| Cn1c(SCc2c(F)cccc2Cl)nnc1-c1cnccn1 | 119% (active) |
| CC(NCc1cccs1)C(=O)Nc1cc(Cl)cc(Cl)c1 (stereo not given) | 24.3% (inactive) |
| COc1ccc(/C=N/NC(=O)c2ccccc2)cc1OS(=O)(=O)c1ccccc1 | 59.1% (active) |
| CCc1ccc(NC(=O)N[C@H](C(=O)O)C(C)CC)cc1 (stereo not given in full) | -3.77% (inactive) |
| Cc1cc(C)c(C(=O)CSc2nc(C)cc(=O)[nH]2)c(C)c1 | -13.9% (inactive) |
| CC(=O)N1CCN(CC(C)(C)NS(=O)(=O)c2ccc(C)cc2)CC1 | -4.99% (inactive) |
| COc1ccc(NC(=O)c2cnc(NS(=O)(=O)c3ccccc3)nc2)cc1 | -13.6% (inactive) |
| CCOC(=O)C1(Cc2ccccc2C)CCCN(C(=O)CN2C(=O)CSC2=O)C1 (stereo not given) | 78.9% (active) |
| CCOc1c(CNCc2ccc(C(=O)O)cc2)cccc1OC | 11.6% (inactive) |
| CCCn1nnc(NC(=O)COc2ccc(CC)cc2)n1 | 3.59% (inactive) |
| Cc1ccsc1/C=C1\SC(N2CCOCC2)=NC1=O | 111% (active) |
| Cc1ccc(/C(N)=N/OC(=O)COc2ccc(Cl)c(C)c2)cc1 | 21.4% (inactive) |

| SMILES | inhibition |
| --- | --- |
| CCOC(=O)Cc1csc(SCC(=O)NC(C)C23CC4CC(CC(C4)C2)C3)n1 (stereo not given) | 3.03% (inactive) |
| COc1cc(OC)c(NC(=O)C2CCCN2C(=O)OCc2ccccc2)cc1Cl (stereo not given) | -6.5% (inactive) |
| C/C=C(/C)C(=O)O[C@@H]1c2cc3c(c4c2[C@@]2(CO4)C(=O)C(OC)=C(OC)C=C2C[C@@H](C)[C@H]1C)OCO3 | -12.4% (inactive) |
| CCN(C(=O)CSc1nnc2ccccn12)C1CCS(=O)(=O)C1 (stereo not given) | -8.56% (inactive) |
| Cc1cccc(NC(=S)NCCc2ccc(Cl)cc2)c1C | 41.2% (inactive) |
| COc1ccc(-c2cc(C(=O)N3CCN(c4ccc(F)cc4)CC3)no2)cc1 | 11.7% (inactive) |
| COc1ccc(CN(C)C(=O)CC(c2ccccc2)c2ccccc2)cc1 | 6.72% (inactive) |
| Cc1ccc(N2CCN(C3=NC(=O)/C(=C\c4cccs4)S3)CC2)cc1 | -4.1% (inactive) |
| O=C(NCc1ccccn1)c1ccc2nc(-c3ccco3)c(-c3ccco3)nc2c1 | 5.29% (inactive) |
| CCOC(=O)Cn1c(O)c(N=NC(=O)CNC(=O)Cc2ccccc2)c2ccccc21 | 13.1% (inactive) |
| O=C1CCC(C(=O)N2CCC(O)(c3ccccc3)CC2)CN1CCc1ccccc1 (stereo not given) | -9.01% (inactive) |
| Cc1nc(-c2ccccc2)sc1-c1nc(-c2ccccc2)ncc1S(=O)(=O)c1ccccc1 | -10.1% (inactive) |
| Cn1ccnc1SCC(=O)Nc1ccc2c(c1)OCCO2 | 7.65% (inactive) |
| c1ccc(-n2ncc(-c3nn[nH]n3)n2)cc1 | -22.5% (inactive) |
| O=C(Nc1ccc2c(c1)OCCO2)c1ccoc1 | 65.2% (active) |
| O=C(CC(c1ccccc1)c1ccccc1)NCC(O)c1ccc([N+](=O)[O-])cc1 (stereo not given) | -4.27% (inactive) |
| O=C(NCCN1CCCC(O)C1)c1cc(COc2c(F)cccc2F)on1 (stereo not given) | -6.84% (inactive) |
| CS(=O)(=O)c1ccc(-c2nnn(CC(=O)Nc3ccc4c(c3)OCCO4)n2)cc1 | 20.6% (inactive) |
| N#CCC(=O)NC1CCC(CC2CCC(NC(=O)CC#N)CC2)CC1 (stereo not given) | -8.84% (inactive) |
| COc1ccc(N2CC(C(=O)N[C@@H](C)C(=O)N3CCCCC3)CC2=O)cc1 (stereo not given in full) | -4.4% (inactive) |
| CCn1c(SCC(=O)Nc2ccc(S(=O)(=O)Nc3onc(C)c3C)cc2)nnc1-c1ccccc1 | -13.6% (inactive) |
| COc1ccc(C(=O)NCCCN2CCOCC2)cc1Br | -13.5% (inactive) |
| CCN1CCN(c2ccc(S(=O)(=O)N3CCCCC3)cc2NC(=O)Cc2c(Cl)cccc2Cl)CC1 | 42.5% (active) |
| COc1ccc(C(=O)/C=C/c2ccc(-c3ccccc3)cc2)cc1CSCC(=O)O | -14.5% (inactive) |

| SMILES | inhibition |
| --- | --- |
| COc1cc(/C=C(\C#N)c2nc3c(s2)CC(C)CC3)ccc1O (stereo not given) | 62.8% (active) |
| CN1CCN(Cc2ccc(OC(F)(F)F)cc2)CC1 | -16.1% (inactive) |
| Cc1ccc2nc(-c3ccccn3)cc(C(=O)Nc3ccc4c(c3)OCO4)c2c1 | -7.35% (inactive) |
| Cc1cc2[nH]ncc2cc1NC(=S)NC(=O)c1ccccc1 | 34.9% (active) |
| COc1cccc(NC(=S)NC(=O)c2c(Cl)c(C)nn2C)c1 | 14.4% (active) |
| Cc1cccc(CN2CCC(CNC(=O)Nc3ccc(F)c(Cl)c3)CC2)c1 | -4.78% (inactive) |
| CCC(=O)N1CCN(c2ccccc2NC(=O)COc2cccc(C)c2C)CC1 | -4.98% (inactive) |
| CCOC(=O)Cc1csc(NC(NC(=O)OCC)(C(F)(F)F)C(F)(F)F)n1 | -12.7% (inactive) |
| Cn1c(=O)n(C)c2cc(S(=O)(=O)Nc3ccc(F)cc3)ccc21 | 0.488% (inactive) |
| CCCc1nc2scc(-c3ccc(C)cc3)c2c(=O)n1N | 44.2% (inactive) |
| COc1ccc(C(=O)Nc2c(N)nc(SCC(=O)Nc3ccc(C(C)=O)cc3)[nH]c2=O)cc1 | -1.66% (inactive) |
| COc1ccc(CCN2C(=O)C(C)=C(C)C2=O)cc1OC | 17.7% (inactive) |
| C/C(=N\NC(=O)c1ccccc1C)c1ccc(N2CCOCC2)cc1 | 40.6% (inactive) |
| N#Cc1c(-c2ccccc2)nc(SCc2cccc(C(F)(F)F)c2)[nH]c1=O | -1.96% (inactive) |
| Cc1ccc(NC(=O)c2oc(=O)c3ccccc3c2-c2ccccc2)c(C)c1 | -10.4% (inactive) |
| c1ccc(CCc2nc(-c3ccncc3)no2)cc1 | 60.1% (active) |
| CCCc1nnc(SCC(=O)Nc2ccc(C(=O)OCC)cc2)o1 | 32.8% (inactive) |
| O=C(CSCC(=O)Nc1cccc([N+](=O)[O-])c1)Nc1ccccc1 | 7.24% (inactive) |
| O=C1OC(/C=C/c2ccccc2)=NC/1=C/c1ccco1 | -7.2% (inactive) |
| CC(C)CN(C(=O)c1cccc(S(=O)(=O)N2CCCCC2)c1)C1CCS(=O)(=O)C1 (stereo not given) | -6.54% (inactive) |
| CCCc1cc(C(=O)Nc2ccc(C(=O)OC)cc2)cs1 | 28.2% (inactive) |
| COc1ccc(/C(C)=N/N2CCOCC2)c(O)c1 | 47.1% (active) |
| Cc1cccc(NC(=O)c2sc3nc(N4CCOCC4)c4c(c3c2N)CCCC4)c1 | 30.8% (inactive) |
